A selection: hits, their analogues and other compounds. The true share with any hit is near 1.2%.
CtBP-E1A blk = qHTS Assay for Inhibitors of the CtBP/E1A Interaction | activity change, % (no concentration beside the values) | hit rate 0.49% among 340,000 | AlphaScreen GST-E1A/His-CtBP binding, 1536-well; active compounds read low; in the data active means activity change below about -65%; inconclusive means mostly about -30% to -63%
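AlphaScreen with 125 nM GST-E1A and 125 nM His-CtBP (5X stocks) in Tris pH 8.0, 300 mM NaCl, BSA, Tween 20, TCEP. Compounds preincubated 2 h at 37 deg C, then glutathione donor/nickel acceptor beads added for 1 h at 37 deg C in dark.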
L3MBTL1 inh = qHTS Assay for the Inhibitors of L3MBTL1; Lethal(3)malignant brain tumor-like protein 1 (Homo sapiens), Q9Y468; AlphaScreen L3MBTL1–H3K9me1 peptide binding; Potency, µM (highest dose often 57.1 µM), usual class: inhibitors; hit rate 0.66% among 230,000; AID 485360, 2010; further: nearly all actives have a fitted effect of over 60% in size
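AlphaScreen proximity signal between nickel-chelate acceptor and streptavidin donor beads (final 10 ug/mL) reports binding of 50 nM L3MBTL1 to 75 nM biotin-H3 K9me1 peptide; complex incubated with compounds 30 min at room temperature; cefsulodin titration as control.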
Six1-Eya2 inh = qHTS Assay for Inhibitors of the Six1/Eya2 Interaction; AlphaScreen GST-Six1/His-Eya2 binding, biochemical; active compounds read low; activity change, % (test concentration not listed); hit rate 0.56% among 360,000; in the data active means activity change below about -65%; inconclusive means mostly about -30% to -63%
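Homogeneous AlphaScreen proximity assay pairing GST-Six1 with His-tagged Eya2 (added as 5X mix: 250 nM and 500 nM) in 50 mM Tris pH 8.0, 300 mM NaCl, 1 mM TCEP. Glutathione donor and nickel acceptor beads; 1 h, 37 °C, dark.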
USP2a inh = qHTS Assay for Inhibitors of Ubiquitin-specific Protease USP2a Using CHOP2 as the Reporter | Ubiquitin carboxyl-terminal hydrolase 2 (Homo sapiens), O75604 | USP2 core, Ub-CHOP2 coupled fluorogenic reporter, 485/531 | Potency, µM (titrated, usually from 38.3 µM), actives largely listed as inhibitors | hit rate 0.01% among 330,000 | AID 463254, 2010
Target sequence (O75604 whole entry, looked up): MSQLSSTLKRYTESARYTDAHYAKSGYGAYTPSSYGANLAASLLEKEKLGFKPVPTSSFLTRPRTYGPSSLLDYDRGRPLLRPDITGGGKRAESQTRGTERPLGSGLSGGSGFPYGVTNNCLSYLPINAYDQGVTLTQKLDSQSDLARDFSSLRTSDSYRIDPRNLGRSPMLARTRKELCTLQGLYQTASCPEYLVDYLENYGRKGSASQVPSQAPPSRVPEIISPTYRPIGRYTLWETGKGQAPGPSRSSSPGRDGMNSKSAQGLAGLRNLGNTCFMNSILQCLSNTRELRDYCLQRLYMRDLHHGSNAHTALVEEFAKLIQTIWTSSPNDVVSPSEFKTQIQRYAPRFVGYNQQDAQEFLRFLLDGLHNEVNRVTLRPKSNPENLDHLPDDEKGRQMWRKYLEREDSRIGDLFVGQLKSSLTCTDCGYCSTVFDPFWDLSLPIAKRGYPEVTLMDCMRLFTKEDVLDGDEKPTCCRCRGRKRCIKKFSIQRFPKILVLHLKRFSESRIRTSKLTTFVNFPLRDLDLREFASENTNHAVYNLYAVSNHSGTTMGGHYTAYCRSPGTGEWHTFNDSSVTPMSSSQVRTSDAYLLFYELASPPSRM
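Cell-free coupled assay: 10nM USP2 core preincubated 30min RT with compound in Tris-HCl pH 8.0/CaCl2/CHAPS buffer, then 25nM Ub-CHOP2 and 25nM reporter substrate; fluorescence (Ex 485/Em 531) read after 60min RT, normalized to NEM inhibition, concentration-response curves fitted.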
Eya2 inh = qHTS Assay for Inhibitors of the Phosphatase Activity of Eya2; Protein phosphatase EYA2 (Homo sapiens), O00167; recombinant Eya2, OMFP fluorescence dephosphorylation (OMFP is methylfluorescein phosphate); Potency, µM (titrated, usually from 76.9 µM), actives largely listed as inhibitors; hit rate 0.006% among 330,000; AID 488837, 2010
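Eya2 (0.2 uM) preincubated 10 min at ambient with compound, then OMFP substrate added at 50 uM; 10 min reaction in 50 mM HEPES pH 7.5, 50 mM NaCl, 5 uM MgCl2, 0.05% BSA, 1 mM DTT. Fluorescence read at Ex 485/Em 525 nm.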
uPA generation = qHTS for Inhibitors of Cell Surface uPA Generation; cell surface uPA generation assay, qHTS; Potency, µM (titrated, usually from 38.3 µM), most hits filed as inhibitors; hit rate 0.31% among 330,000; active means well fitted inhibition curve with a large enough effect; inconclusive means small, poorly fitted or top-dose-only effect; inactive means no such curve, though single readings can be large or run the other way; tested in mouse RAW 264.7 cells; further: nearly all actives have a fitted effect of over 55% in size
Numbers stand for hits; . = inactive; ? = inconclusive; / = no result shown; ! = repeats disagree. Unless noted, the call rests on the fitted dose curve; in most records, active means well fitted curve in the direction sought with a large enough effect; inconclusive means small, poorly fitted or top-dose-only effect, or another doubt; inactive means no such curve, though single readings can be large; an effect the other way counts as inactive or inconclusive.

SMILES	CtBP-E1A blk	L3MBTL1 inh	Six1-Eya2 inh	USP2a inh	Eya2 inh	uPA generation
CC(=O)c1ccc(-c2ccc(C(=O)Nc3nc(-c4ccccn4)cs3)o2)cc1	-78.8	.	-69.5	.	.	?
C#CCN(C[C@@H]1[C@@H](OC(=O)NCc2ccco2)[C@@H](OC(=O)NCc2ccco2)CN(C(=O)OC(C)C)N1C(=O)OC(C)C)S(=O)(=O)c1ccc(C)cc1	.	/	.	/	/	/
Cc1nc(NC(=O)CCl)sc1C(=O)N(C)C	/	.	.	.	.	10µM
CC(C)n1nccc1NC(=O)Nc1ccccc1	.	/	.	.	.	.
CCOC(=O)c1sc(N=NC2=C(O)CCCC2=O)c(C(=O)OCC)c1C	.	3.5µM	?	.	.	.
CCOc1ccc(OCCCC(=O)NNC(=O)c2ccncc2)cc1	.	.	.	.	.	.
O=c1[nH]n(-c2ccccc2)c(=O)c2ccccc12	.	.	.	.	.	.
CC1CCN(C(=O)COC(=O)c2cccs2)CC1	.	.	.	.	.	.
O=C(N/N=C/c1ccc(OC(=O)c2ccccc2Cl)cc1)c1ccccn1	.	/	.	.	.	.
Cc1csc(NC(=O)c2ccc(C)c([N+](=O)[O-])c2)n1	.	.	.	.	.	.
Cc1cccc(NC(=O)c2onc3c2CCCC3)n1	.	.	.	.	.	4µM
CCN1CCN(C(c2ccc(C(F)(F)F)cc2)c2ccc3cccnc3c2O)CC1 (centres undefined)	.	/	-86	.	.	.
O=C(NC1CCSc2ccccc21)c1ccc(F)cc1 (centres undefined)	.	/	.	.	.	.
Cc1cnc(NC(=O)CSc2ccc(Cl)cc2)s1	.	.	.	.	.	.
Cc1ccc(S(=O)(=O)n2cc(-c3ccccc3)c3ccccc32)cc1	.	.	.	.	.	1.1µM
Cc1ccccc1CN1CCC(n2nccc2NC(=O)CCOc2ccccc2)CC1	.	/	.	.	.	?
CC(=O)c1ccc(N=Nc2ccc(N(C)C)cc2)cc1	.	.	?	.	.	.
CCOC(=O)c1c(C)[nH]c(C)c1C(=O)COC(=O)c1cccnc1SC	.	.	.	.	.	.
c1ccc(-c2nc(NCc3ccco3)c3ccccc3n2)nc1	-81	?	-81	.	.	.
O=C(NCCO)c1ccc2c3n(nc2c1)-c1ccc(Cl)cc1CO3	.	/	.	.	.	?
O=S(=O)(O)c1cc(O)c2cc(Nc3ccccc3)ccc2c1	.	/	.	/	/	.
Cc1scc(C(=O)N/N=C/c2ccsc2)c1C	.	.	.	.	.	6.31µM
COc1cccc(NC(=O)CSc2nc3n[nH]c(C)c3c(=N)n2-c2cccc(OC)c2)c1	?	.	?	.	.	.
C[C@H]1CCC[C@@]2(O[C@@H](CCO)C[C@@H](O)[C@@H]2O)O1	.	/	.	.	.	.
CCOc1ccc(S(=O)(=O)N2CCC(C(=O)NCc3ccccn3)CC2)cc1C	.	/	.	.	.	.
SMILES	CtBP-E1A blk	L3MBTL1 inh	Six1-Eya2 inh	USP2a inh	Eya2 inh	uPA generation
COc1ccc(-c2csc(N3CCN(C(=O)c4ccco4)CC3)n2)cc1	.	.	.	11.2µM	.	.
COc1cc(/C=C/C(=O)O)cc(S(=O)(=O)Nc2ccc3nc(SC)sc3c2)c1OC	.	.	.	.	.	.
O=C(N/N=C\c1ccc(Sc2ccccn2)o1)c1cccc(Br)c1	.	.	?	.	3.2µM	.
CCC(C)NC(=O)CSc1nc2n[nH]c(C)c2c(=N)n1-c1ccc(OC)cc1 (centres undefined)	-85	.	-74	.	.	.
Cc1cc(C)nc(N2CCC(C(=O)NC3CC3)CC2)n1	.	/	.	.	.	.
CCC1C/C(=C/c2ccco2)C(=O)/C(=C/c2ccco2)C1 (centres undefined)	/	32µM	/	.	.	/
O=[N+]([O-])c1cc(Cl)c2cccnc2c1O	-91	32µM	-81	.	.	.
O=C(N/N=C/c1ccccc1O)c1ccncc1	-92	?	-92	.	.	7.1µM
CCNS(=O)(=O)c1c(C)cc(C)c(N(C)S(=O)(=O)c2ccccc2)c1C	.	/	.	.	.	.
Cc1[nH]c(=O)[nH]c(=O)c1/C=N/NC(=O)[C@@H](N)CC(C)C	.	.	-87	.	.	?
COc1ccc(C(=O)O)cc1S(=O)(=O)NCCc1ccccn1	.	/	.	.	.	.
O=C(O)CC1(C(=O)O)CC2C=CC1C2 (centres undefined)	.	/	.	/	/	/
COc1cc(C=C2C(=O)C=CC2=O)ccc1O	.	/	-74	/	/	/
O=C(N/N=C/c1cc([N+](=O)[O-])ccc1O)C1CC1	.	.	-85	.	.	?
COCCNC(=O)/C(C#N)=C/c1c(N2CCN(C)CC2)nc2c(C)cccn2c1=O	-76	/	.	.	.	.
CCn1c(C)nc2cc(C(=O)N/N=C/c3cccc(O)c3O)ccc21	-94	?	-80	.	.	.
O=C(N/N=C/c1ccc(OC(=O)c2ccc(Br)cc2)cc1)c1ccncc1	.	/	?	.	.	.
COc1ccccc1N1CCN(S(=O)(=O)CCNC(=O)Cc2ccc(F)cc2)CC1	.	.	.	.	.	7.1µM
CCN1CCN(Cc2ccc(NC(=O)c3ccc(C)c(NC(=O)c4nccn4C)c3)cc2C(F)(F)F)CC1	.	/	.	.	.	.
COc1ccc(OC)c(NC2=NC3(CCCC3)N=C(N)N2)c1	?	/	-68.3	.	.	.
Fc1cccc(/C=N/Nc2nncc3ccccc23)c1	/	/	.	.	.	?
CCc1cc(C)cc(OCCOc2ccccc2/C=N/NC(C)=O)c1	/	.	.	.	.	?
O=C(O)c1ccc2c(c1)C(=O)/C(=C/c1ccccc1)C2=O	.	3.2µM	?	.	.	.
N#C/C(=C\c1ccc(O)c(O)c1)C(=O)N1CCc2ccccc21	.	?	.	.	.	3.5µM
Cc1cc(=O)[nH]c(N/N=C/c2ccc(Br)s2)n1	?	.	-73	.	.	.
O=C(NCc1ccccc1)c1cc(-c2cccc(O)c2)on1	.	.	.	.	.	2.8µM

Screening data: PubChem BioAssay, National Center for Advancing Translational Sciences (NCATS)
